Molecules are shown by their SMILES. Compounds without any hit were thinned out: in the full panel of roughly 83,000, 20% have a hit.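 Assay: single dose, 48 h. Readout: percent growth (0 = no net growth; negative = cell death). Active: <10.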 Values without a mark were called inactive. Activity calls are given as the source filed them.

The test deals with NCI-H460 lung. Description: NCI-60 one-dose screen, 48 h (100 = growth as untreated, 0 = no growth, -100 = all killed). Particulars: 10 µM.
Take `CCN1CCN(CCC(=O)Nc2cccc(-n3cc(-c4ccncc4)c(-c4ccc(Cl)c(OC)c4)n3)c2)CC1`: the growth was 6.94% (active).

On to `O=C1/C=C/[C@@H](O)[C@@H]2C[C@@H](O)C[C@H]2/C=C/CCC[C@H](C(F)(F)F)O1`, for which the growth was 59.2%.

Consider `CC[C@@H](C(=O)[C@@H](C)[C@@H](O)[C@H](C)[C@@H]1O[C@@H]([C@@H](CC)C(=O)N(CC)CC)CC[C@@H]1C)C1O[C@]2(C=CC(=O)[C@]3(CC[C@@](C)([C@H]4CC[C@](O)(CC)[C@H](C)O4)O3)O2)[C@H](C)C[C@@H]1C` (some centres undefined), for which the growth was 18.5%.

Turning to `COc1ccc(-c2cc(-c3ccc(Cl)cc3)nc(SCCCCCCC(=O)NO)n2)cc1OC`, the growth is 19.7%.

For the compound `N#CCc1csc(Cc2ccccc2)n1`, the growth was 102%.

Turning to `CC(C)(C)OC(=O)CN1CCc2c(sc3ncnc(N/N=C/c4ccccc4Br)c23)C1`, the growth is 70.9%.

With `CC(CN(C)C)Oc1ccccc1NC1=C(Cl)C(=O)C(Nc2ccccc2OC(C)CN(C)C)=C(Cl)C1=O` (centres undefined), the growth was -4.55% (active).

For `Nc1ccn(Cc2nnc(CCC(=O)c3nc4ccccc4[nH]3)o2)c(=O)n1`, the growth was 34.6%.

Take `CC(C)(C)OC(=O)CN1CCc2c(sc3ncnc(N/N=C/c4cccc5ccccc45)c23)C1`: the growth was 20.9%.

In the case of `CCOC(=O)c1cc(C(=O)c2ccc(Cl)cc2)n2ccc(-c3cc[n+](CC(=O)c4ccc(OC)cc4)cc3)cc12`, the growth was 3.93% (active).

On to `NS(=O)(=O)Oc1ccc(NC(=O)C2CCCCCC2)cc1`, for which the growth was 106%.

`NNC(=O)Oc1c(Cl)cc(Cl)cc1[N+](=O)[O-]`: the growth is 110%.

Turning to `O=C1c2ccccc2C(=O)c2c1ccc(C(Br)Br)c2[N+](=O)[O-]`, the growth was 75.2%.

`COc1ccc(NC(=O)C2CC3C=CC2C3)c([N+](=O)[O-])c1` (centres undefined): the growth is 107%.

For `CC[C@@H](C(=O)[C@H](C)[C@H](O)[C@@H](C)[C@H]1O[C@H]([C@@H](CC)C(=O)N(CC)CC)CC[C@H]1C)C1O[C@]2(C=C[C@@H](O)[C@]3(CC[C@@](C)([C@H]4CC[C@](O)(CC)[C@H](C)O4)O3)O2)[C@H](C)C[C@@H]1C` (some centres undefined), the growth was 12.5%.

Take `COc1cc(-c2nn(-c3cccc(NC(=O)NCCNC(=O)c4cccc(C(F)(F)F)c4)c3)cc2-c2ccncc2)ccc1Cl`: the growth is 18.7%.

On to `O=C(O)c1cc([N+](=O)[O-])ccc1Oc1ccccc1`, for which the growth is 105%.

Consider `CCOC(=O)c1cc(C(=O)c2cc(OC)c(OC)c(OC)c2)n2nc(C)ccc12`, for which the growth was 9.56% (active).

Turning to `CC[C@@H](C(=O)[C@@H](C)[C@@H](O)[C@H](C)[C@@H]1O[C@@H]([C@@H](CC)C(=O)O)CC[C@@H]1C)C1O[C@]2(C=CC(=O)[C@]3(CC[C@@](C)([C@H]4CC[C@](O)(CC)[C@H](C)O4)O3)O2)[C@H](C)C[C@@H]1C` (some centres undefined), the growth was 23.8%.

With `Cc1ccc(S(=O)(=O)N(C)CCCCCC(=O)O)cc1`, the growth is 107%.

Consider `COc1ccc(C2=Cn3c(CCC(=O)c4nc5ccccc5[nH]4)nnc3SC2)cc1`, for which the growth was 101%.

As for `CCCN(CCC)C(=O)[C@H](CC)[C@@H]1CC[C@@H](C)[C@@H]([C@H](C)[C@@H](O)[C@@H](C)C(=O)[C@H](CC)C2O[C@]3(C=C[C@@H](O)[C@]4(CC[C@@](C)([C@H]5CC[C@](O)(CC)[C@H](C)O5)O4)O3)[C@H](C)C[C@@H]2C)O1` (some centres undefined), the growth is 1.15% (active).

With `OCC1OC(n2cnc3c(NCc4ccco4)ncnc32)C(O)C1O` (centres undefined), the growth is 23.1%.

For the compound `CC[C@@H](C(=O)[C@H](C)[C@H](O)[C@@H](C)[C@H]1O[C@H]([C@@H](CC)C(=O)O)CC[C@H]1C)C1O[C@]2(C=C[C@@H](O)[C@]3(CC[C@@](C)([C@H]4CC[C@](O)(CC)[C@H](C)O4)O3)O2)[C@H](C)C[C@@H]1C` (some centres undefined), the growth was 11.4%.

For `O=C(/C=C/c1cccc(B(O)O)c1)c1cccc(B(O)O)c1`, the growth was 23.3%.

As to `Cc1ccc(Cl)cc1NC(=O)CCl`, the growth is 98.4%.

In the case of `COc1cc(/C=C/c2cc(/C=C/c3ccc(O)c(OC)c3)nc(N)n2)ccc1O`, the growth is 5.54% (active).

In the case of `C/C(=N\O)c1ccc(NC(=O)CSc2nnc(-c3ccccc3)n2-c2ccccc2)cc1`, the growth was 66.7%.

On to `O=C(NCCCNS(=O)(=O)c1ccc(Cl)cc1)Nc1ccc(-n2cc(-c3ccncc3)c(-c3ccc(Cl)c(O)c3)n2)cc1`, for which the growth is 13.7%.
